From PubChem BioAssay
HCV inh: HCV inhibition. Huh7.5.1 HCVcc-Cre infection, luciferase reporter, 44 h. 340,000 tested, 3.4% active. Potency, µM (series often up to 41.8 µM), for the others: top-dose activity change, negative = inhibition, hits mostly inhibitors; active = well fitted inhibition curve with a large enough effect; inconclusive = small, poorly fitted or top-dose-only effect, or another doubt; inactive = no such curve, though single readings can be large or run the other way; note: potency is the fitted concentration of half-maximal effect
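Seed cells (1,000/well) for 4 h; treat with compound and infect with HCVcc-Cre, moi about 0.5. Incubate 44 h, then detect luciferase activity.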
LASV entry inh: blocks Lassa virus binding to or entry into cells; Lassa virus pseudotype entry inhibition, cell reporter; Potency, µM (titrated, usually from 37.9 µM), inactives show at the top dose activity change, negative = inhibition, most hits filed as inhibitors; 300,000 tested, 1.2% active; AID 540256; calls by dose curve; tested in HEK293 cells; note: potency is the fitted concentration of half-maximal effect; nearly all actives have a fitted effect of over 50% in size
MARV entry inh: blocks Marburg virus binding to or entry into cells. Marburg virus pseudotyped entry inhibition, cell reporter. Potency, µM (highest dose often 37.8 µM), inactives show top-dose activity change, negative = inhibition, usual class: inhibitors. 300,000 tested, 1.8% active; calls by dose curve; tested in HEK293 cells; note: potency is the fitted concentration of half-maximal effect
HCMV inh: human cytomegalovirus inhibition. AID 1259415. activity change, negative = inhibition, % at 57.5 µM. 410,000 tested, 4.5% active. HFF cells, HCMV-luciferase reporter, 72 h; hits give low values; in the data active = activity change below about -60%; inconclusive = no clear call, values can overlap the other calls; inactive = above about -39%
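Human foreskin fibroblasts infected with luciferase-reporter HCMV at MOI 1 PFU/cell, compounds at two doses. Luciferase measured 72 h post infection; normalized to buffer-only basal and Salinomycin (10uM) controls.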
Vaccinia mCherry: inhibitors of vaccinia virus infection (mCherry reporter signal); Vaccinia virus mCherry reporter infection, fluorescence; Potency, µM (highest dose often 36.5 µM), without a hit: top-dose activity change, negative = inhibition, hits mostly inhibitors; 310,000 tested, 0.63% active; calls by dose curve; tested in A549 cells; note: potency is the fitted concentration of half-maximal effect; nearly all actives have a fitted effect of over 35% in size
VACV Venus inh: vaccinia inhibition (Venus reporter); Vaccinia virus Venus reporter expression, fluorescence; Potency, µM (top dose mostly 36.5 µM), for the others: at the highest dose activity change, negative = inhibition, usual class: inhibitors; 330,000 tested, 0.46% active; calls by dose curve; tested in A549 cells; note: potency is the fitted concentration of half-maximal effect; nearly all actives have a fitted effect of over 30% in size
Starred values were filed as active, the others as inactive; i = inactive; u = inconclusive; x = no result shown; + = active, no number; [ ] = remark or other dose. The list is not random: actives were taken first. Their share in the collection is about 7.8%. % is set by controls: 0 for no effect and ±100 for the full control effect.

SMILES	HCV inh	LASV entry inh	MARV entry inh	HCMV inh	Vaccinia mCherry	VACV Venus inh
Cc1cc(NC(=O)c2cc(-c3cccnc3)nc3c(C)c(C)ccc23)no1	u	-15.4%	u	-64.0*	x	-7.1%
CC1=C(C(=O)OCC2CCCCC2)C(c2ccc(F)cc2F)CC(=O)N1 (centres undefined)	x	-2.9%[46.1 µM]	u	-104.9*	-15.0%	-16.6%
CCn1c2ccccc2c2cc(NC(=O)c3cc(OC)c(OC)c(OC)c3)ccc21	u	u	1.41µM*	-87.6*	u	u
COc1ccc(CN2CCN(Cc3ccccc3OC)CC2)cc1	5.7%	x	x	9.3	x	x
Cc1ccc(S(=O)(=O)N(CC(O)CN2C(=O)NC(C)(C)C2=O)c2cccc(C)c2)cc1 (centres undefined)	5.3%	-8.9%	8.8%[46.1 µM]	9.6	5.1%	-4.5%
COCCNC(=O)CN1C(=O)c2cccnc2Oc2ccc(Cl)cc21	x	2.5%[46.1 µM]	x	+	12.8%	10.9%
COC1C=CC=C(C)C(=O)NC2=CC(=O)C(N)=C(CC(C)CC(OC)C(O)C(C)C=C(C)C1OC(N)=O)C2=O (centres undefined)	u	0.447µM*	0.199µM*	-97.5*	u	-40.4%
Cc1ccc(F)cc1CNC(=O)c1cc(COc2ccc3ncccc3c2)on1	2.82µM*	u	u	-95.7*	u	-6.7%
Cc1oc(-c2ccc(Cl)cc2)nc1Cn1c(=O)cc(C)c2c(C)nn(-c3ccccc3)c21	x	-0.6%[46.1 µM]	x	9.5	-6.4%	5.6%
CC(C)CCn1c(=O)c2sccc2n2c(CCCC(=O)NCc3ccc(F)cc3)nnc12	x	1.3%[46.1 µM]	x	-22.3	-12.2%	-13.0%
CC(=O)N1CCSc2ccc(S(=O)(=O)NCCc3cccc(C)c3)cc21	u	-28.7%[46.1 µM]	u	u	i	-23.5%
Cc1ccc(NS(=O)(=O)c2ccc3c(c2)NC(=O)CCS3)cc1C	-8.9%	-22.2%[46.1 µM]	x	u	u	0.891µM*
O=[N+]([O-])c1cccc2c(N3CCCC3)ccnc12	3.55µM*	u	u	-106.1*	u	7.08µM*
O=c1c(Cl)c(Cl)cnn1Cc1ccccc1Cl	2.82µM*	13µM*	6.51µM*	-101.0*	u	u
O=c1cc(-c2ccccc2)[nH]c2ccccc12	-26.5%	-5.6%	u	-76.3*	u	u
CCN(CC)S(=O)(=O)c1ccc(N/N=C/c2cc(OC)ccc2O)nc1	2.82µM*	u	u	-103.4*	2µM*	u
COc1ccc(N2CCN(S(=O)(=O)c3ccc4oc(=O)c5ncn(C)c5c4c3)CC2)cc1	x	17.5%[46.1 µM]	x	13.8	-9.0%	-3.4%
COC(=O)c1c(SC)nc2ccccc2c1OCc1cccc(C)c1	x	-9.2%[46.1 µM]	x	-13.3	-12.1%	1.2%
O=C(NC(Cc1c[nH]c2ccccc12)C(=O)Nc1ccc(F)c([N+](=O)[O-])c1)c1cccs1 (centres undefined)	u	0.581µM*	0.794µM*	-87.5*	2.51µM*	2.6%
CCOc1ccc(/C=C/C2=CC(C)(C)NC(=S)N2)cc1	u	-10.9%	11.7%[46.1 µM]	-93.8*	u	u
COc1ccc(CNC(=O)c2cc(-c3ccc(C)cc3)nc3n[nH]c(-c4ccc(Br)cc4)c23)cc1	x	-6.0%[46.1 µM]	x	11.7	-6.0%	-3.6%
CCSc1ccc(-c2nn(-c3ccccc3)cc2/C=C(/C#N)C(=O)NCCCOC)cc1	8.8%	-27.3%	-25.7%	-5.7	-5.1%	1.1%
Cc1sc2nc(C3CC3)nc(SCC(=O)N3CCc4ccccc4C3)c2c1C	u	-15.4%	u	-19.7	-6.9%	-14.1%
CCOC(=O)COc1ccccc1C1C(C(=O)OC)=C(C)NC2=C1C(=O)c1ccccc12 (centres undefined)	x	-7.2%[46.1 µM]	u	-9.3	-13.6%	-14.5%
O=CC1=C(c2ccccc2)Oc2ccccc2O1	-20.0%	u	7.94µM*	-94.3*	u	-18.8%
SMILES	HCV inh	LASV entry inh	MARV entry inh	HCMV inh	Vaccinia mCherry	VACV Venus inh
O=C1CCC[C@H]2[C@@H](Cc3ccccc3)[C@H](NCC3CCCCC3)CC[C@]23CCCN13	x	x	x	9.0	x	x
CC(OC(=O)c1ccc(NC(=O)CC#N)cc1)C(=O)Nc1ccc(Oc2ccccc2)cc1 (centres undefined)	x	x	x	3.6	x	x
CCCCN(CCCC)C(=O)c1c[nH]c2ccc(S(=O)(=O)Nc3cccc(Cl)c3C)cc2c1=O	x	-3.8%[46.1 µM]	x	2.3	-2.9%[7.34 µM]	-6.6%[7.34 µM]
COc1cc2c(c(OC)c1OC)-c1ccc(O)c(=O)cc1[C@@H](NC(C)=O)CC2	-23.6%	x	x	-37.4	-20.8%	-16.7%
CC(=O)N1c2ccccc2CC1C(=O)N1CCN(c2cc(Cl)ccc2C)CC1 (centres undefined)	x	-1.2%[46.1 µM]	x	6.5	-2.7%	6.5%
CC(C)CC1NC(=O)N(CC(=O)N2c3ccccc3NC(=O)C2(C)C)C1=O (centres undefined)	-1.1%	24.2%[46.1 µM]	u	-30.0	i	-4.5%
Clc1ccc(C(c2nnnn2C2CCCC2)N2CCN(c3nc4ccccc4s3)CC2)cc1 (centres undefined)	5.5%	-13.8%	u	-27.1	-3.8%	4.8%
CC(C)ON([C@@H](C(=O)NO)C(C)C)S(=O)(=O)c1ccc(-c2ccccc2)cc1	x	3.66µM*	5.17µM*	x	x	x
COC(=O)c1c(OCC2CCCN(C)C2)cc(=O)n2c1CCN(Cc1ccc(OC)c(O)c1)CC2 (centres undefined)	x	x	x	x	-1.1%	-3.0%
Cc1ccc(CNC(=O)c2cnc3c(-c4ccccc4)c(C)nn3c2C)o1	x	24.7%[46.1 µM]	x	-12.0	-4.3%	-0.7%
CS(=O)(=O)N(Cc1ccccc1)c1ccc(C(=O)N2CCN(c3cccc(Cl)c3)CC2)cc1	8.91µM*	u	13µM*	-29.3	x	x
C/C(=N\NC(=O)CO/N=C(\C)c1cccs1)c1ccc(N)cc1	-19.0%	x	x	-31.4	x	x
O=C(Nc1cc(F)ccc1F)c1cc2nc(-c3ccco3)cc(C(F)(F)Cl)n2n1	x	-1.6%[46.1 µM]	x	-5.0	-13.2%	-9.5%
C[C@H]1O[C@@H](OC2CC[C@]3(C=O)[C@H]4CC[C@]5(C)[C@@H](C6=CC(=O)OC6)CC[C@]5(O)[C@@H]4CC[C@]3(O)C2)CC2OC(C)(C)OC21 (some centres undefined)	1µM*	x	x	-96.6*	u	0.282µM*
COc1ccccc1C(=O)Nc1ccc2nc(SCC(=O)N(C)C)sc2c1	-5.4%	-6.9%	-0.5%	13.1	u	-19.1%
Cc1ccc(-c2nnc(-c3ccccc3)c(N3CCOCC3)n2)cc1	11.2µM*	-21.9%	u	-2.6	x	x
CCCC(C)C(=O)Nc1ncc(S(=O)(=O)c2ccc([N+](=O)[O-])cc2)s1 (centres undefined)	u	u	-46.4%[46.1 µM]	-21.2	2.51µM*	u
O=[N+]([O-])c1oc2ccc3ccccc3c2c1CCO	u	-22.1%[46.1 µM]	u	-101.7*	u	10µM*
O=C(N/N=C/c1ccccn1)c1cc(-c2ccc(Cl)cc2)nc2ccccc12	35.3%	u	u	9.4	-14.3%	-11.3%
CCc1ccc(-c2cn3c(n2)sc2cc(C(=O)NC4CCCCC4)ccc23)cc1	x	-2.3%[46.1 µM]	x	x	-11.3%	-4.3%
Cc1nn(-c2ccccc2)nc1CNC(=O)c1ncoc1-c1ccccc1	10µM*	x	x	-21.7	x	x
CCC(C)SCC(=O)Nc1ccc(S(=O)(=O)N2CCOCC2)cc1OC (centres undefined)	11.2µM*	3.1%	4.0%[46.1 µM]	-30.4	-13.0%	-20.3%
CC(O)(c1ccncc1)c1nc(-c2cccc(C(F)(F)F)c2)cs1 (centres undefined)	x	x	x	-69.2*	-3.2%	-27.2%
N=c1ccn(Cc2cccc(Cl)c2)cc1	2.51µM*	u	u	-71.0*	x	u
